Measurements taken from PubChem BioAssay.
A number with no mark means an inactive call. For some of these results: Measured potencies and affinities stand elsewhere. Activity calls are given as the source filed them. Unless noted, how the calls were made is not given here.

How the values were obtained:
[1] = antimalarial activity against Dd2 strain (AID 2302;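 active means growth inhibition above 50% at the single 2 µM test dose, taken to imply half-maximal potency below 2 µM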;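 further: 0% = DMSO untreated growth and 100% = chloroquine plus artemisinin killed control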); conditions: P. falciparum Dd2 in RBCs, LDH growth readout, 72 h; at 2 µM; hits give high values
[2] = HepG2 cytotoxicity, primary screen, cytotoxicity control for P. falciparum antimalarial project, cell-based, ATP luminescence (AID 2303;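 active means inhibition above 50%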;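 further: 0% = DMSO wells and 100% = digitonin-killed cells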); conditions: HepG2 viability, 24-48 h, at 10 µM, hits give high values
[3] = molecular target: L-lactate dehydrogenase (Plasmodium falciparum (isolate CDC / Honduras)) (UniProt Q27743); assay: PfLDH activity inhibition – cell lysate, 3D7 strain, counter-screen for P. falciparum growth inhibition project (AID 2304);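 further: 0% = vehicle and 100% = reference inhibitor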; conditions: P. falciparum 3D7 crude extract, LDH APAD/NBT absorbance; at 2 µM; hits give high values
Sequence of L-lactate dehydrogenase (Plasmodium falciparum (isolate CDC / Honduras)) (Q27743 whole entry, looked up): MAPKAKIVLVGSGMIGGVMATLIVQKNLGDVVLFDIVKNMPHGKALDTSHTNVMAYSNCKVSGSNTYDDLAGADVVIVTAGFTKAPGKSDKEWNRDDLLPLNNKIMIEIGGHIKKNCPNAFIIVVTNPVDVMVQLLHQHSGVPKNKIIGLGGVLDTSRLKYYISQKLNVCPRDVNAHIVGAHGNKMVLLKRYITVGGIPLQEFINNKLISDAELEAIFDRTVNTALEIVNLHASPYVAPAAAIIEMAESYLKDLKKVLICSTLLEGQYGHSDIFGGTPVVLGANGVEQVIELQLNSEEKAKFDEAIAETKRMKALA

[4] = inhibition of 3D7 malaria parasite growth – strain 3D7 (AID 2306);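 further: 0% = DMSO wells and 100% = chloroquine plus artemisinin control wells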; conditions: P. falciparum 3D7 erythrocytic growth, LDH absorbance, 72 h; at 2 µM; hits give high values
[5] = molecular target: Calcium-dependent protein kinase 1 (Plasmodium falciparum (isolate 3D7)) (UniProt P62344); assay: PfCDPK1 kinase inhibitors, biochemical, TCAMS library (AID 1159585; cut-off not given, nearly all actives have IC50 up to about 0.98 µM;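 further: inhibitors leave more ATP so luminescence rises with inhibition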); conditions: recombinant PfCDPK1, Kinase-Glo ATP depletion luminescence
Sequence of Calcium-dependent protein kinase 1 (Plasmodium falciparum (isolate 3D7)) (P62344 whole entry, looked up): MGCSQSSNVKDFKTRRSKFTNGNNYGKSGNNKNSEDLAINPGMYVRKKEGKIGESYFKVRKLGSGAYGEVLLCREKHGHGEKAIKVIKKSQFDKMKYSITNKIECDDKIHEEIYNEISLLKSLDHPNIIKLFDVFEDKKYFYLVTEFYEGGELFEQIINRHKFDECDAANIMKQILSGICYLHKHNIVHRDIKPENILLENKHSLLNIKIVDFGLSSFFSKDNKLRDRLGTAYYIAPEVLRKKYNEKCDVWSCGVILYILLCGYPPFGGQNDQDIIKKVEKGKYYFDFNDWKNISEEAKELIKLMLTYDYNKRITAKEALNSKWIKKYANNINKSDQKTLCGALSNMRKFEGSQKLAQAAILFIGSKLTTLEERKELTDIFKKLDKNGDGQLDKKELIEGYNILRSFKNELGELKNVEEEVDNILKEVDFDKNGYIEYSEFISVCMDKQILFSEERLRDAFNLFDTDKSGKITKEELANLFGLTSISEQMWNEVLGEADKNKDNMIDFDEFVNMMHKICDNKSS

[6] = molecular target: Plasmodium falciparum protein kinase 6 (PK6, PF3D7_1337100) (UniProt Q8IDW1); assay: PfPK6 kinase inhibitors, biochemical, TCAMS library (AID 1159586); conditions: recombinant PfPK6, Kinase-Glo ATP depletion luminescence
Sequence of Plasmodium falciparum protein kinase 6 (PK6, PF3D7_1337100) (Q8IDW1 1-305): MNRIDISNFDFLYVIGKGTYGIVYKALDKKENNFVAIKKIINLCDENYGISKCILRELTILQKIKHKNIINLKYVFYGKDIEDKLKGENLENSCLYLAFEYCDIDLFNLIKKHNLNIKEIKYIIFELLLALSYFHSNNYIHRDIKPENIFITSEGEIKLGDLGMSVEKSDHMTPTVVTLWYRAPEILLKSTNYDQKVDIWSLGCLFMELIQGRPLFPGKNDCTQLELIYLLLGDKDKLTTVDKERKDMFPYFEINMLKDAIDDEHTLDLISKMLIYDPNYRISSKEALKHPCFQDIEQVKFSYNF

[7] = molecular target: Protein kinase 7 (PK7), Plasmodium falciparum 3D7 (PF3D7_0213400) (UniProt Q7YTF7); assay: inhibition of Plasmodium PK7 catalytic activity – biochemical, TCAMS antimalarial set, Kinase-Glo luminescence (AID 1159587); conditions: recombinant PfPK7, Kinase-Glo ATP depletion luminescence
Sequence of Protein kinase 7 (PK7), Plasmodium falciparum 3D7 (PF3D7_0213400) (Q7YTF7 1-343): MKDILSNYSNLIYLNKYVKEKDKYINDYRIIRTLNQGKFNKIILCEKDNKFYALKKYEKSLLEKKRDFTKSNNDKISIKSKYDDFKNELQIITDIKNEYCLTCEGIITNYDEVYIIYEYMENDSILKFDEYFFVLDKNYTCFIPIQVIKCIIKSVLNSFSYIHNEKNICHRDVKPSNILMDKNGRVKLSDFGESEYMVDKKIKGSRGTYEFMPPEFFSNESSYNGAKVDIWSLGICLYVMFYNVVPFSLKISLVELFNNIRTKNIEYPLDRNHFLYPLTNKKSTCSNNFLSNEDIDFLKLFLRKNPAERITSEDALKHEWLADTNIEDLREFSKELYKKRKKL

[8] = molecular target: Calcium-dependent protein kinase 4 (Plasmodium falciparum (isolate 3D7)) (UniProt Q8IBS5); assay: PfCDPK4 kinase inhibitors, biochemical, TCAMS library (AID 1159588; cut-off not given, nearly all actives have IC50 up to about 0.91 µM); conditions: recombinant PfCDPK4, Kinase-Glo ATP depletion luminescence
Sequence of Calcium-dependent protein kinase 4 (Plasmodium falciparum (isolate 3D7)) (Q8IBS5 whole entry, looked up): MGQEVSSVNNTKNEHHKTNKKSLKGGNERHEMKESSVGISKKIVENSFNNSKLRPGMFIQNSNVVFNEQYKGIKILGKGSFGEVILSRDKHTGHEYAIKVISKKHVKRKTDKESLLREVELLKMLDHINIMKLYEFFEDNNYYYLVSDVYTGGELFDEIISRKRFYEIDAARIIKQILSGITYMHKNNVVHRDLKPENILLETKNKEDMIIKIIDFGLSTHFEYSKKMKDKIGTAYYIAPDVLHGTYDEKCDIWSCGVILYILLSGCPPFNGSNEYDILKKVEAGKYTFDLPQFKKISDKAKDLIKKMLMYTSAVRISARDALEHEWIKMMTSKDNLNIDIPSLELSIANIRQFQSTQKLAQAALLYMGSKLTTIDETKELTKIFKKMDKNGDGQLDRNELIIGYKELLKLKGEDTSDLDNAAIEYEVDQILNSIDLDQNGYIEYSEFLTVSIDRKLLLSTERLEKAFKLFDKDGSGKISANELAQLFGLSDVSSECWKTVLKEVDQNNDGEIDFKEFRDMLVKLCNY

Structure (SMILES)	growth inhibition [1]	inhibition [2]	inhibition [3]	growth inhibition [4]	outcome [5]	outcome [6]	outcome [7]	outcome [8]
COc1ccc(NC(=O)CCNc2cc(C)nc(NCCOc3ccccc3)n2)cc1	2%	0%	-1%	96% (active)	inactive	inactive	inactive	inactive
COc1cccc(CN2CCC(N3CCc4cc(NC(=O)c5cc(C)on5)ccc43)C2)c1OC (centres undefined)	92% (active)	9%	4%	93% (active)	inactive	inactive	inactive	inactive
Cc1cnc(C(=O)Nc2cccc(-c3ccc(-c4nc5ccc(F)cc5[nH]4)cc3)c2)cn1	13%	19%	-2%	102% (active)	inactive	inactive	inactive	inactive
Cc1cc(NC(=O)CCCN2CCN(c3cccc(Cl)c3Cl)CC2)ccc1N1CCN(C(C)C)CC1	53% (active)	86% (active)	-1%	102% (active)	inactive	inactive	inactive	inactive
COc1ccc2nc(C)cc(NN=Cc3ccc(Cl)cc3)c2c1	100% (active)	2%	3%	100% (active)	inactive	inactive	inactive	inactive
CC[C@H](C)CNC(=O)c1cncc(-c2ccc(CNC3CCCC3)cc2)c1	5%	-25%	0%	97% (active)	inactive	inactive	inactive	inactive
Oc1ccc(CCNc2nc(NCc3ccccc3-c3cccc(Cl)c3)nc(N3CCNCC3)n2)cc1	11%	15%	-3%	84% (active)	inactive	inactive	inactive	inactive
Cc1cnc2ccc(NS(=O)(=O)c3sc4ccc(Cl)cc4c3C)cc2c1N1CCNCC1	-1%	-9%	4%	99% (active)	inactive	inactive	inactive	inactive
CN(C)CCCc1cc(NC(=O)Nc2cccc(Cl)c2Cl)ccc1I	45%	12%	1%	102% (active)	inactive	inactive	inactive	inactive
O=C(Cc1ccc(-n2cnnn2)cc1)N(Cc1cncn1Cc1cccc(C(F)(F)F)c1)CC1CC1	-2%	-12%	0%	86% (active)	inactive	inactive	inactive	inactive
CCOC(=O)c1cc(=O)c2ccc(OCC#N)cc2o1	86% (active)	2%	-6%	88% (active)	inactive	inactive	inactive	inactive
COc1ccc(OC)c2c1CCN(CCN1CCC(C(=O)Nc3ccc(C(=O)Nc4ccc(Cl)cc4)cc3)CC1)C2	100% (active)	25%	-2%	100% (active)	inactive	inactive	inactive	inactive
N#Cc1cncc(-c2nc3c(N4CCC(N5CCCC5)CC4)cccc3n2CCNCc2ccccc2)c1	58% (active)	3%	-2%	100% (active)	inactive	inactive	inactive	inactive
COc1ccc2nc(-c3cccc(C)n3)nc(Nc3ccncc3)c2c1	42%	-1%	-3%	101% (active)	inactive	inactive	inactive	inactive
OCCN1CCN(Cc2ccc(-c3cccc(-c4nc5ccccc5[nH]4)c3)cc2)CC1	16%	32%	6%	96% (active)	inactive	inactive	inactive	inactive
CCc1nc2c(cnn2CC)c(NC2CCOCC2)c1CNC(=O)N1CCOCC1	48%	0%	4%	98% (active)	inactive	inactive	inactive	inactive
COc1ccc2nccc([C@@H](O)CN3CCC(NCc4cc5c(F)ccc(F)c5[nH]4)CC3)c2c1	67% (active)	29%	0%	100% (active)	inactive	inactive	inactive	inactive
COc1ccc(C=NNc2c3ccccc3nc3ccccc23)c2ccccc12	23%	9%	2%	82% (active)	inactive	inactive	inactive	inactive
COc1cc2nc(-c3ccccc3)nc(N3CCN(C(=O)c4ccco4)CC3)c2cc1OC	87% (active)	-7%	7%	89% (active)	inactive	inactive	inactive	inactive
CCOC(=O)C1=C(C)NC(C)=C(C(=O)OCC)C1(C(=O)OCc1ccccc1)c1cccc(C(F)(F)F)c1	60% (active)	-17%	5%	88% (active)	inactive	inactive	inactive	inactive
O=c1n(CC2CCCCC2)c2cc(Cl)cc(OCCNc3ccncc3)c2n1CC1CCCCC1	64% (active)	2%	-3%	100% (active)	inactive	inactive	inactive	inactive
CN1CCC(C(=O)N(Cc2ccc(-c3ccc(CNCCc4ccccc4)cn3)cc2)C2CCN(Cc3ccccc3)CC2)CC1	99% (active)	24%	-6%	100% (active)	inactive	inactive	inactive	inactive
CCN1CCC(N(Cc2ccc(-c3ccc(C(F)(F)F)cc3)cc2)C(=O)Cn2c(CCc3cccc(F)c3F)cc(=O)c3ccccc32)CC1	94% (active)	100% (active)	3%	94% (active)	inactive	inactive	inactive	inactive
